We go through 3 compounds from PubChem BioAssay AID651871 (Sanford-Burnham Center for Chemical Genomics, 2012).

For this assay, the system named is HL-1. Description: protection of cardiomyocytes from stress damage, SAR follow-up, cell-based, panel, H9c2 and HL-1, ATP luminescence, set 2 (AID 651871).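 Also: cells exposed to stressor for 2 h before ATP readout; reference of the scale not given here.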 To be noted: H9c2/HL-1 cardiomyocytes, 2-deoxyglucose stress, with 2-deoxyglucose.
[1] abbreviates: run 12, at 79 µM (top of the series).

Molecules are shown by their SMILES. “And” between values parts separate entries of the source, which are not always exact repeats. Identical values can stand only once.

Turning to `COc1ccc2nc(-c3cc(OC)c(OC)c(OC)c3)cc(C(=O)NCC(=O)Nc3ccc(C(C)=O)cc3)c2c1`, the activity (protection/inhibition) under setting [1] is 62.5%.

For the compound `COc1ccc2c(c1OC)C(=O)N1c3ccccc3C(=O)N(Cc3cccc(Cl)c3Cl)C21` (centres undefined), the activity (protection/inhibition) is, setting by setting: (run 12, at 19.8 µM (top of the series)) 51%; under setting [1], 65.5% and -16.5%.

For the compound `CCOC(=O)c1cccc(NC(=O)CNC(=O)c2cc(-c3cc(OC)c(OC)c(OC)c3)nc3ccccc23)c1`, under setting [1], the activity (protection/inhibition) stood at 63.3%.
